Source: PubChem
Sampled rows, rich in hits. Any-hit rate of the full collection: about 17%.
ATXN viability: cell viability loss in ATXN counter-screen; S2 cells (HEK-293 line with an ATXN2-luciferase reporter) viability, CellTiter-Fluor protease fluorescence, 24 h; Potency, µM (highest dose often 56.7 µM), most hits filed as cytotoxic; hit rate 0.49% among 400,000; AID 651635; note: nearly all actives have a fitted effect of over 40% in size
TGFb SMAD3 inh: inhibitors of TGF-b signaling; hit rate 1.2% among 410,000; HepG2 CAGA-GFP TGF-b/SMAD3 reporter, GFP fluorescence, 18 h; TGF-beta stimulated, 500 pg/mL final; Potency, µM (titrated, usually from 46.1 µM), hits mostly inhibitors; note: nearly all actives have a fitted effect of over 65% in size
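First, reporter cells (HEPG2 CAGA-GFP) rested 2 h at 37 degrees C. Next, compounds were pinned in and TGF-beta added to 500 pg/mL final. After 18 h, GFP was imaged per cell and summed per well.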
HepG2 viability: counter-screen for TGF-b inhibitors: cytotoxicity in HepG2 cells; HepG2 CAGA-GFP viability, ATP luminescence, 18 h; Potency, µM (doses to about 46.1 µM), most hits filed as cytotoxic; hit rate 0.76% among 410,000; AID 588856
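HepG2 CAGA-GFP cells (1000/well, DMEM with 1% FBS) received compound, then TGF-beta at 500 pg/mL final, and were incubated 18 hours at 37 degrees C. Viability was read by CellTiter-Glo luminescence. Media-only wells were set as complete cell-killing and DMSO as no toxicity.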
DT40 TDP1 CPT: growth inhibition of DT40 Tdp1-/-;hTDP1 cells with camptothecin (screen for TDP1 inhibitors) | chicken DT40 Tdp1-/-;hTDP1 cells + 20 nM CPT, ATP luminescence, 48 h | Potency, µM (top dose mostly 46.2 µM), hits mostly inhibitors | hit rate 12% among 420,000; note: nearly all actives have a fitted effect of over 55% in size
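Chicken DT40 Tdp1-/- cells complemented with human TDP1, 400 cells/well, exposed to compounds plus 20 nM camptothecin for at least 48 h at 37 C; viability read as ATP content by CellTiter-Glo luminescence.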
ATXN2 expr inh: inhibitors of ATXN2 expression | HEK-293 ATXN2-luciferase reporter, luminescence, 24 h | Potency, µM (top dose mostly 57 µM), actives largely listed as inhibitors | hit rate 0.72% among 360,000; note: nearly all actives have a fitted effect of over 55% in size
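qHTS (up to 57 uM final) was run with 24 h compound exposure of reporter cells at 37 °C. Each well was multiplexed: SteadyGlo luminescence measured ATXN2-luciferase expression after a fluorogenic Gly-Phe-AFC viability readout (25 uM final).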
TDP1 cell noCPT: qHTS for Inhibitors of human tyrosyl-DNA phosphodiesterase 1 (TDP1): qHTS in cells in absence of CPT; DT40 Tdp1-/- hTDP1 cells, no CPT, ATP luminescence, 48 h; Potency, µM (top dose mostly 46.2 µM), actives largely listed as inhibitors; hit rate 15% among 420,000; note: nearly all actives have a fitted effect of over 55% in size
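Seeded 400 DT40-hTDP1 cells/well (vehicle DMSO, no 20 nM CPT); pinned compounds; ≥48 hr at 37 °C; CellTiter-Glo luminescence as viability measure.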
Numbers stand for hits. Calls come from the whole dose curve; as a rule, active = well fitted curve in the direction sought with a large enough effect; inconclusive = small, poorly fitted or top-dose-only effect, or another doubt; inactive = no such curve, though single readings can be large; an effect the other way counts as inactive or inconclusive.

For Cc1ccccc1-n1c(SCC(=O)c2ccccc2)nnc1-c1ccc(F)cc1 the results were TGFb SMAD3 inh inconclusive, HepG2 viability inactive, DT40 TDP1 CPT inconclusive and TDP1 cell noCPT inconclusive.
COc1ccc(C(C)(NC(C)=O)c2nc(-c3cccc4cccnc34)cs2)cc1 (stereo unspecified) was read as ATXN viability inactive, TGFb SMAD3 inh inactive, HepG2 viability inactive, DT40 TDP1 CPT 20.6µM, ATXN2 expr inh inactive and TDP1 cell noCPT 23.1µM.
Screening COc1ccc(OC)c(NC(=O)Nc2ccccc2C)c1 returned ATXN viability inactive, TGFb SMAD3 inh inactive, HepG2 viability inactive, DT40 TDP1 CPT inactive, ATXN2 expr inh inactive and TDP1 cell noCPT inactive.
Screening CCOC(=O)N1CCN(C(=O)CSc2nc3ccccc3c(=O)n2-c2ccccc2)CC1 returned ATXN viability inconclusive, TGFb SMAD3 inh 3.2µM, HepG2 viability inactive, DT40 TDP1 CPT inconclusive, ATXN2 expr inh inactive and TDP1 cell noCPT inconclusive.
`C=CC[C@@H](CC(=O)N[C@H](CO)Cc1ccccc1)C(=O)N[C@H](COC(=O)[C@@H](CC=C)CC(=O)OC(C)(C)C)Cc1c[nH]c2ccccc12` gave ATXN viability inconclusive, TGFb SMAD3 inh inconclusive, HepG2 viability inactive, DT40 TDP1 CPT inconclusive, ATXN2 expr inh inconclusive and TDP1 cell noCPT inconclusive.
For CCCN1C=CC(=C2C(=O)c3ccccc3C2=O)C=C1 the results were ATXN viability inconclusive, TGFb SMAD3 inh inactive, HepG2 viability 7.08µM, DT40 TDP1 CPT 8.2µM, ATXN2 expr inh inconclusive and TDP1 cell noCPT 5.17µM.
`O=S(=O)(NN=C1CCCCCCC1)c1ccccc1` gave ATXN viability inactive, TGFb SMAD3 inh inactive, HepG2 viability inactive, DT40 TDP1 CPT inactive and TDP1 cell noCPT inactive.
Cc1cc(C)cc(-n2ncc3c2CCCC3NC(=O)c2csnn2)c1 (stereo unspecified) was read as ATXN viability inactive, TGFb SMAD3 inh inactive, HepG2 viability inactive, DT40 TDP1 CPT inactive, ATXN2 expr inh inactive and TDP1 cell noCPT inactive.
Screening Cc1cccc(N(C)C(=S)Oc2ccc3c(c2)C2CCC3C2)c1 (stereo unspecified) returned ATXN viability inactive and ATXN2 expr inh inactive.
For O=[N+]([O-])c1cc([N+](=O)[O-])c2nonc2c1Nc1ccc(O)cc1 the results were ATXN viability inconclusive, TGFb SMAD3 inh inactive, HepG2 viability inactive, DT40 TDP1 CPT inconclusive and TDP1 cell noCPT 21µM.
For CC(=O)c1ccc(NC(=O)CCS(=O)(=O)c2ccc3c(c2)n(C)c(=O)c(=O)n3C)cc1 the results were ATXN viability inactive, TGFb SMAD3 inh inactive, HepG2 viability inactive, DT40 TDP1 CPT inactive, ATXN2 expr inh inactive and TDP1 cell noCPT inactive.
For CN(C)C(=O)CNC(=O)CN1C(=O)NC2(CCCc3sccc32)C1=O (stereo unspecified) the results were ATXN viability inactive, TGFb SMAD3 inh inactive, HepG2 viability inactive, DT40 TDP1 CPT inactive, ATXN2 expr inh inactive and TDP1 cell noCPT inactive.
`CC1=C(C(=O)Nc2cc3cn[nH]c3cc2F)C(c2ccc(Cl)cc2F)N=C(c2ccnc(Cl)c2)N1` (stereo unspecified) gave ATXN2 expr inh inactive.
`CC(C)(C)Cc1c(-c2ccc(Cl)cc2)nc2ccc(Cl)cn12` gave ATXN viability inconclusive, TGFb SMAD3 inh inconclusive, HepG2 viability inactive, DT40 TDP1 CPT inconclusive, ATXN2 expr inh inconclusive and TDP1 cell noCPT inconclusive.
`COc1cccc(CSc2nc3ccncc3[nH]2)c1` gave ATXN viability inactive, TGFb SMAD3 inh inactive, HepG2 viability inactive, DT40 TDP1 CPT inconclusive, ATXN2 expr inh inactive and TDP1 cell noCPT 18µM.
CCCCNC(=S)N(CCO)Cc1cc2cc3c(cc2[nH]c1=O)OCCO3 was read as ATXN viability inactive, TGFb SMAD3 inh inactive, HepG2 viability inactive, DT40 TDP1 CPT inconclusive, ATXN2 expr inh inactive and TDP1 cell noCPT inactive.
CC(C)(C)S(=O)(=O)c1cnc(N2CCOCC2)nc1N was read as ATXN viability inactive, TGFb SMAD3 inh inactive, HepG2 viability inactive, DT40 TDP1 CPT inactive, ATXN2 expr inh inactive and TDP1 cell noCPT inactive.
